These results are taken from PubChem BioAssay.

The target in assay [1] is 6-phosphogluconate dehydrogenase, decarboxylating (Homo sapiens) (UniProt P52209). The assay can be described thus: inhibition of human phosphogluconate dehydrogenase – biochemical, recombinant enzyme, NADPH absorbance, primary screen (AID 1159550). As to conditions: recombinant 6PGD, NADPH absorbance 341 nm; at 10 µM; stronger effect = higher value.
The nature of assay [2]: EMT-state selective cytotoxicity in co-culture – imaging, PC-3E GFP, TEM4-18 mCherry, primary screen (AID 1345086;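 active means compounds killing one labelled cell type while sparing the other, by normalised counts and ratio limits, not self-fluorescent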;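 on all read-outs here: cells exposed to compound for 72 h before imaging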;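 on red/green cell ratio (normalised): normalised mesenchymal count divided by normalised epithelial count so high means epithelial killing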). To be noted: PC-3E GFP / TEM4-18 mCherry co-culture, imaging cell counts, at 1 µM; for red/green cell ratio (normalised): actives lie on both sides, counts scaled to control wells, 1 = unselective.
A short description of assay [3]: viability loss with induced miR-34 in A549 – imaging, A549 dox-inducible miR-34, nuclei and caspase counts, primary screen (AID 1347080;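 active means compounds whose cell count with miR-34 switched on is under 0.7 times the count with it off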). To be noted: A549 miR-34 inducible, Hoechst nuclei count, 48 h.
Assay [4] deals with Mitogen-activated protein kinase 7 (Homo sapiens) (UniProt Q13164). The assay can be described thus: Gal4-ERK5 driven luciferase induction – cell-based, HTS, primary screen (AID 1508626;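 active means luciferase signal above three times the same-plate solvent-only control wells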;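 further: luciferase driven by Gal4-ERK5 fusion binding five Gal4 sites before minimal TATA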). As to conditions: HeLa Gal4-ERK5 transactivation, 18 h, at 5 µM, stronger effect = higher value.
Chain of Mitogen-activated protein kinase 7 (Homo sapiens) (Q13164 whole entry, looked up, the tested form may be a part): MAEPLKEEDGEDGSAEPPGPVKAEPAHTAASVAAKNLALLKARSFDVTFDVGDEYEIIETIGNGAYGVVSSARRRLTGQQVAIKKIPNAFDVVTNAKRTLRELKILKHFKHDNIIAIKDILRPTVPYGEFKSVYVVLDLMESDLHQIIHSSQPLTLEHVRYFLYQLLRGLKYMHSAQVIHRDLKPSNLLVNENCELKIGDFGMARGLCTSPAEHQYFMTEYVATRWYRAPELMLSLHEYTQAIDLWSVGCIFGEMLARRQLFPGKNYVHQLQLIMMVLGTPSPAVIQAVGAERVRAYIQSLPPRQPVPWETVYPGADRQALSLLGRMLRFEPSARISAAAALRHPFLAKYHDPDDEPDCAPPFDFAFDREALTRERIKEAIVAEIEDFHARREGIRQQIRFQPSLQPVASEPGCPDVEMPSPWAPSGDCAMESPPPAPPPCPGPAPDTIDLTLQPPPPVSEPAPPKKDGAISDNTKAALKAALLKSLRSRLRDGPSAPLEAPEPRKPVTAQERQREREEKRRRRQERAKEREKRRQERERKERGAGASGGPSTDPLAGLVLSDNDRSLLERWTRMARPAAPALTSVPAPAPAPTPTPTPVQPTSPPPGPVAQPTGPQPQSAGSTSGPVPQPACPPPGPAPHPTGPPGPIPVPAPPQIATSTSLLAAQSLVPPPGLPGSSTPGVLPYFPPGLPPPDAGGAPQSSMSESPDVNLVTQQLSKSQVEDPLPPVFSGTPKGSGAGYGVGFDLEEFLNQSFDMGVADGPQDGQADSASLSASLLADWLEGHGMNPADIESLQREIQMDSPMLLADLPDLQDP
Assay [5] can be described thus: blockers of polyQ-driven CASP3 activation – cell-based (AID 1583). As to conditions: polyglutamine-induced caspase-3 activation, cell assay; stronger effect = higher value;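 tested at 10 µM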.
A short description of assay [6]: yeast 75Q aggregation reduction – 75Q-TubU reporter (AID 1593). To be noted: Yeast 75Q polyglutamine aggregation reporter.
The nature of assay [7]: restoration of touch response, mutant HTT neurons – whole organism, C. elegans mechanosensory neurons, N-terminal huntingtin (AID 1599). As to conditions: C. elegans polyQ-huntingtin mechanosensory neurons, stronger effect = higher value.
Assay [8] is described as follows: blockers of cytochrome c efflux from mitochondria – biochemical, purified mitochondria (AID 1603).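 Further: mouse liver mitochondria challenged with calcium chloride; signal normalized to the plate average as 100%.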 As to conditions: stronger effect = lower value.
Assay [9] in a line: polyglutamine aggregate formation blockers (AID 1604). As to conditions: polyglutamine-induced protein aggregation inhibition assay; stronger effect = higher value; tested at 2.5 µM.
The nature of assay [10]: glutamate transport activators, MN-1 cells, MN-1 cell line (AID 1612).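 Further: tested at 1 µM final; 0% = mean of DMSO vehicle wells on each plate; positive means more glutamate uptake than control and negative means less.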 As to conditions: MN-1 motor neuron cells, stronger effect = higher value.
The nature of assay [11]: GFP-Q80 aggregate reduction, neuronal-like cells, cell-based, NGF-treated PC12, GFPQ80 (AID 1614).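 Further: lower means fewer inclusions and 0 means no inclusions at all.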 As to conditions: PC12 NGF-treated GFP-polyQ80 inclusion reduction.
The nature of assay [12]: 75Q-TubH aggregate inhibition, S. cerevisiae, yeast (AID 1616). To be noted: S. cerevisiae 75Q-TubH polyglutamine aggregation suppression; stronger effect = higher value.
Assay [13] is described as follows: P. berghei load reduction in hepatocytes – cell-based, HepG2, luciferase luminescence, HepG2 viability, primary screen (AID 624349; in the data active means parasite load remaining mostly below about 12%, no sharp cut-off; inactive means mostly above about 10%;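 further: 100% = mean of DMSO negative control wells on the same plate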). As to conditions: P. berghei liver stage in HepG2, luciferase luminescence, concentration not given here; parasite load remaining: stronger effect = lower value; viability: measured here: HepG2 viability without parasites.
The target of assay [14] is NAD(+) hydrolase SARM1 (Homo sapiens) (UniProt Q6SZW1). The assay can be described thus: blocking NAD cleavage by SARM1 SAM-TIR – cell lysate, NAD-Glo luminescence (AID 1508614;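 active means compound whose remaining NAD level is above about 45 nM, limit read from the data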). As to conditions: SAM-TIR HEK293T lysate NADase, at 1 µM, stronger effect = higher value.
Chain of NAD(+) hydrolase SARM1 (Homo sapiens) (Q6SZW1 whole entry, looked up): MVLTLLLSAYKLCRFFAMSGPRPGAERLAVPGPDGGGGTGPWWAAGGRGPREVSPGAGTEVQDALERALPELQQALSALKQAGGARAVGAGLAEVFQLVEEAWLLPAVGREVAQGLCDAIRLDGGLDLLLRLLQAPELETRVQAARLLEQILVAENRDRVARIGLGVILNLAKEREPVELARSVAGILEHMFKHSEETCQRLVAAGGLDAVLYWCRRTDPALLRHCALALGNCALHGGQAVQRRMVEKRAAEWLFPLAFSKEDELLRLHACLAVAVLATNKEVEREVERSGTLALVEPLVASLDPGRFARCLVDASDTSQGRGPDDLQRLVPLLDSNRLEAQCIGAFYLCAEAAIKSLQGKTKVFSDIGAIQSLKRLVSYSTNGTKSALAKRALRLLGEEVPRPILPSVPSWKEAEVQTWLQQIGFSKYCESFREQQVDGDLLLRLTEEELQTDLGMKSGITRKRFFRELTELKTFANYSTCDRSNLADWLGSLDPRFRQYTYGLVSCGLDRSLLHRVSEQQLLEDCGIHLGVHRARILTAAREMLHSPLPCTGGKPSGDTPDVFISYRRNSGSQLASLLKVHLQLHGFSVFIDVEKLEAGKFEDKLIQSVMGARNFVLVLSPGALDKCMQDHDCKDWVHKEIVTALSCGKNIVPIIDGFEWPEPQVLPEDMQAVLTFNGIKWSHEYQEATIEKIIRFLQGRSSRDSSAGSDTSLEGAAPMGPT
Assay [15] can be described thus: compounds altering circadian rhythm period length – cell-based, LOPAC library, luminescence reporter (AID 2774; call rule not given here;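 further: values are relative to mean of DMSO wells on each plate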). To be noted: circadian reporter cells, at 7 µM, actives lie on both sides.
Assay [16] deals with Hepatitis C virus NS3 helicase. Put plainly: blockers of NS3h binding to ssDNA – biochemical, fluorescence polarization, LOPAC1280 library, primary screen (AID 687035; in the data active means inhibition above about 37%). As to conditions: Purified HCV NS3 helicase, Cy5-dT15 ssDNA binding fluorescence polarization; stronger effect = higher value; concentration not given here. (In general: Polarisation of emitted light reports the rotation of a fluorescent probe.)

Assay [17] is described as follows: compounds altering Cy5-DNA-NS3h complex signal – biochemical, LOPAC1280, artefact control for HCV NS3 helicase inhibitor project (AID 687037; call rule not given here). As to conditions: Cy5-DNA-NS3h complex fluorescence interference counterscreen. In general terms: The purpose of a counterscreen is to sort out artefacts and off-target activity.
Assay [18] is described as follows: chitosan synthesis blockers in C. neoformans – flow cytometry, Cibacron Brilliant Red staining (AID 1347148; call rule not given here;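 further: compound exposure lasted three days at 37 degrees C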). As to conditions: Cryptococcus neoformans chitosan, stronger effect = lower value; at 10 µM unless noted. On the technique in general: In flow cytometry, cells or beads pass a laser one at a time.
The nature of assay [19]: blockers of cellular phospholipid synthesis – cell-based, LOPAC library, screen 4, primary screen (AID 1347384; call rule not given here). As to conditions: animal cells, phospholipid biosynthesis inhibition screen; at 10 µM.
Assay [20] is described as follows: MELAS cybrid and Rieske KO viability enhancers – cell-based, MELAS cybrids, Rieske KO mouse fibroblasts, CellTiter-Glo, primary screen (AID 1508586;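 active means mean z-score across replicates of 1.96 or higher in either the MELAS or the Rieske mutant cell line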;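 further: z relative to plate mean and SD of compound and empty wells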). To be noted: low glucose.
A short description of assay [21]: galactose survival enhancers in mitochondrial complex I cybrids – cell-based, galactose medium, ATP luminescence, primary screen (AID 1645843;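 active means z-score of at least 1.8 in each of two replicates, scored against plate mean and spread of sample wells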;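 further: positive z means more ATP and so rescue of galactose-driven cybrid death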). As to conditions: complex I mutant cybrid cells, 72 h, stronger effect = higher value.
Where [22] appears, read: measured here: epithelial PC-3E GFP cell survival.
[23] abbreviates: measured here: mesenchymal TEM4-18 mCherry cell survival.
Where [24] appears, read: stronger effect = lower value, cell number ratio, induced over uninduced.
Where [25] appears, read: measured here: relative caspase fold change +Dox/-Dox.
Where [26] appears, read: measured here: total cells with miR-34 induction, stronger effect = lower value.
Setting [27] is: measured here: total cells without miR-34 induction.

Several values for one entry are separate records, joined by “and”; a condition that tells them apart may be missing. Equal entries are not always repeated. For some assays here: Potency and affinity values are given separately. Activity calls are given as the source filed them.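 How the source made its calls, unless noted: active means at least 20% inhibition of 6-phosphogluconate dehydrogenase activity; inactive means the rest.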

Chain of 6-phosphogluconate dehydrogenase, decarboxylating (Homo sapiens) (P52209 whole entry, looked up): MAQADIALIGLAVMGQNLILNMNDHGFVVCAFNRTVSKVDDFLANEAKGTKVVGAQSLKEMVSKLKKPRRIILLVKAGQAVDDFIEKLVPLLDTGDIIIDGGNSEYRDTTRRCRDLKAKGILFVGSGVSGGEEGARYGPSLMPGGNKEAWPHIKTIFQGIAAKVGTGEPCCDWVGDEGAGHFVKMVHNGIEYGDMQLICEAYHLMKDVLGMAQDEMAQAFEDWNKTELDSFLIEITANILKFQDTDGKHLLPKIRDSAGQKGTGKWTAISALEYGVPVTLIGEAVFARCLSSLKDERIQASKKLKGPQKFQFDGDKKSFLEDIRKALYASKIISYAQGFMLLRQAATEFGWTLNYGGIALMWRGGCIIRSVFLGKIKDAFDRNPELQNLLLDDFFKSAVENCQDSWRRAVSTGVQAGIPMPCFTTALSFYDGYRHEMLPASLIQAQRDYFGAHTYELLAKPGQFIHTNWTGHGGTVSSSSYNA

One may read the inhibition as the change of the read-out against control, counted positive when it falls. Regarding `CCCCC(=O)Oc1ccccc1C(=O)O`, the inhibition in assay [1] is 18.3% (inactive). Also, the red/green cell ratio (normalised) in assay [2] is 0.89 (inactive). Also, the normalised cell number in [2] (setting [22]) turned out to be 1.25; in assay [2] (setting [23]) it was 1.11. Further, the fold change in assay [3] (setting [24]) is 0.935 (inactive); in assay [3] (setting [25]), 0.938. Besides, the results for the cell count in assay [3] (setting [26]) and in assay [3] (setting [27]) were 5290 and 5650, respectively. Further, the luciferase signal in assay [4] is 56 AU (inactive).
Usually viability stands for a read-out of living cells in per cent, often relative to untreated cells. For the compound `CCOC(=O)CCC(=O)O[C@H]1[C@H](O[C@@H]2[C@@H](C)[C@H](O[C@H]3C[C@@](C)(OC)[C@@H](O)[C@H](C)O3)[C@@H](C)C(=O)O[C@H](CC)[C@@](C)(O)[C@H](O)[C@@H](C)C(=O)[C@H](C)C[C@@]2(C)O)O[C@H](C)C[C@@H]1N(C)C`, the results for the inhibition in [5] and in assay [1] were 26.4% and -8.96% (inactive), respectively. This compound also came in with a score in assay [6] of 1.27. Besides, in assay [7], the rescue above control was 16.6. Also, in assay [8], the cytochrome c release ratio was determined as 1.72. The same compound yielded an inhibition of aggregation in assay [9] of 47.5%. For the same compound, in [10], the glutamate uptake change was -6.79%. Further, the inclusion score in [11] came out at 2. Further, in assay [12], the aggregation suppression score is 1.2. Further, the parasite load remaining in assay [13] was 61.8% (inactive). Further, the viability in assay [13] stood at 170%. Besides, the red/green cell ratio (normalised) in [2] is 1.11 (inactive). The normalised cell number in assay [2] (setting [22]) was determined as 1.38; in assay [2] (setting [23]) it was 1.54. The fold change in assay [3] (setting [24]) was 0.87 (inactive); in [3] (setting [25]) it was 1.05. For the same compound, the cell count was 11100 in [3] (setting [26]) and 12700 in assay [3] (setting [27]). Moreover, in [14], the remaining NAD is 10 nM (inactive). Further, in assay [4], the luciferase signal was 208 AU (inactive).
Consider `CC(C)Cn1c(=O)n(C)c(=O)c2[nH]cnc21`, for which the inhibition in [5] is 10.7%; in [16], -1% (inactive); in assay [1], -0.657% (inactive) and 4.73% (inactive). In addition, in assay [6], the score stood at 1.18. For the same compound, the rescue above control in [7] is -7.15. Besides, the cytochrome c release ratio in [8] was 0.66. Further, the inhibition of aggregation in [9] came out at 80.3%. The glutamate uptake change in [10] came to 11.7%. Besides, in assay [11], the inclusion score was determined as 2. This compound returned an aggregation suppression score in assay [12] of 1.34. Further, the period change in [15] is 0.065 h (inactive). Further, in assay [13], the parasite load remaining is 31.6% (inactive). In addition, in assay [13], the viability is 71.5%. For the same compound, the fluorescence ratio (interference) in assay [17] is 0.9 (inactive). For the same compound, in [2], the red/green cell ratio (normalised) is 0.79 (inactive) and 0.82 (inactive). The normalised cell number is 1.26 and 1.32 in [2] (setting [22]); 1 and 1.09 in assay [2] (setting [23]). Further, the fold fluorescence in assay [18] was 4.08 [at 225 µM] (inactive). Further, in assay [19], the outcome was inactive. The z-score is -0.413 (inactive) and 0.263 (inactive) in [20] (MELAS cybrid survival, CellTiter-Glo 48 h, stronger effect = higher value); 0.307 and 0.838 in [20] (Rieske KO mouse fibroblast survival, CellTiter-Glo 72 h); 0.71 (inactive) and -0.29 (inactive) and 0.67 (inactive) in assay [21]. Besides, in assay [4], the luciferase signal is 504 AU (active).
Take `C[n+]1c2cc(N)ccc2cc2ccc(N)cc21`: in [6], the score turned out to be 0.44. Further, the rescue above control in assay [7] amounted to 0. Further, in [8], the cytochrome c release ratio stood at 0.97. The inhibition of aggregation in assay [9] came to 91.3%. The glutamate uptake change in assay [10] came to 14.1%. Moreover, the aggregation suppression score in assay [12] is 0.101. The parasite load remaining in assay [13] is 25.5% (inactive) and -0.145% (inactive). Besides, the viability in assay [13] was 41.9% and 34.3%. In addition, the inhibition in assay [1] was -0.987% (inactive). The red/green cell ratio (normalised) in assay [2] was 0.5 (active). The normalised cell number in assay [2] (setting [22]) turned out to be 0.8; in [2] (setting [23]), 0.4. In addition, the fold change is 1.05 (inactive) in assay [3] (setting [24]) and 0.642 in [3] (setting [25]). For the same compound, the cell count in assay [3] (setting [26]) was found to be 1590; in assay [3] (setting [27]), 1510. For the same compound, the remaining NAD in assay [14] is 10 nM (inactive). For the same compound, the luciferase signal in assay [4] is 24 AU (inactive).
Regarding `N[C@H](Cc1ccccc1)C(=O)O`, the inhibition was 15.8% in [5] and 6.57% (inactive) in assay [1]. The compound further gave a score in assay [6] of 1.59. Besides, in assay [7], the rescue above control is -4.58. Further, in assay [8], the cytochrome c release ratio amounted to 0.85. The inhibition of aggregation in assay [9] stood at 56.8%. Also, the glutamate uptake change in assay [10] came to 4.25%. For the same compound, the inclusion score in assay [11] worked out at 2. Moreover, the aggregation suppression score in [12] is 1.21. In addition, the parasite load remaining in [13] was 140% (inactive). For the same compound, the viability in assay [13] was found to be 87.2%. For the same compound, the red/green cell ratio (normalised) in assay [2] is 1.1 (inactive). Also, the normalised cell number came to 0.82 in assay [2] (setting [22]) and 0.9 in [2] (setting [23]). In [14], the remaining NAD is 98 nM (active). In addition, the luciferase signal in assay [4] was 56 AU (inactive).
